Source: PubChem BioAssay
A selection: hits, their analogues and other compounds. The true share with any hit is near 3.8%.
ADAM17 inh: inhibits human ADAM17; P78536; recombinant ADAM17, EDANS/DABCYL FRET peptide cleavage; inhibition, % at 6.95 µM; hit rate 0.83% among 370,000; AID 720648;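 active = inhibition above the mean of compounds lying between control limits plus 3 SD, set per campaign, cut at about 8.5% in these data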
Target sequence (P78536 215-824 limits assumed): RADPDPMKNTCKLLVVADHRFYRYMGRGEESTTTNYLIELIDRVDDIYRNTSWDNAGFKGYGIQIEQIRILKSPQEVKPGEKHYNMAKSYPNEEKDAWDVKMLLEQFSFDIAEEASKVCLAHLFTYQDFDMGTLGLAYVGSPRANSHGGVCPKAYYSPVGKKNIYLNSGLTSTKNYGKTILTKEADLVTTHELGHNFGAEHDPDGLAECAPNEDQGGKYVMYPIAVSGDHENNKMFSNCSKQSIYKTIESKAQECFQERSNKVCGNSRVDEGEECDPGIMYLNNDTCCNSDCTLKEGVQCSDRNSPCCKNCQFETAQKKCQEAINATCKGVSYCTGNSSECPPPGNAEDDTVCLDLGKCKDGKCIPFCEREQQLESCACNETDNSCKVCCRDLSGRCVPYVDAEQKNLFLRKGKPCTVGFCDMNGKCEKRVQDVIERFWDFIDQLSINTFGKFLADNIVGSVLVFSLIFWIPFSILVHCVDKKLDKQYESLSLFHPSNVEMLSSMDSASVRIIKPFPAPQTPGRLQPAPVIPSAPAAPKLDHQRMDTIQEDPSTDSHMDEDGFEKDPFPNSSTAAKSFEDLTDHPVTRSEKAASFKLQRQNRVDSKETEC
ADAM10 inh: ADAM10 inhibition, QFRET primary screen. O14672. recombinant ADAM10, EDANS/DABCYL FRET peptide cleavage, 3 h. inhibition, % at 7 µM. hit rate 0.62% among 370,000;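 active = inhibition above a per-campaign cutoff equal to the mean of compounds falling between control-based bounds plus 3 SD, cut at about 20% in these data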
proKLK7 act: activates the human kallikrein-7 zymogen | purified proKLK7, EDANS-DABCYL substrate fluorescence; 100% is mature enzyme control, 0% vehicle | activation, % at 7 µM | hit rate 0.9% among 370,000;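 active = activation above the mean of all tested compounds plus 3 SD, computed per campaign excluding outliers beyond control limits, cut at about 13% in these data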
FGF22 binding: binders of recombinant human FGF22 by thermal shift. SYPRO orange fluorescence; percent of sucrose octasulfate shift, DMSO zero. activity (Tm shift, normalised), % at 9.99 µM. hit rate 1.5% among 340,000;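 active = mean Tm shift, scaled 0 neutral to 100 positive control, at about 1.3% or above, every replicate too, limit read from the data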
Target sequence (Q9HCT0 whole entry, looked up): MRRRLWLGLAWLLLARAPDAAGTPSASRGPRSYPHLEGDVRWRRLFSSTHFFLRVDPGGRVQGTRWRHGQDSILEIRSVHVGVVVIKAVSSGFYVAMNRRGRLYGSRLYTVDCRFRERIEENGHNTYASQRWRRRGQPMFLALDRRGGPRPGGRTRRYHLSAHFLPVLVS
rRNA inh HTS: selective bacterial rRNA inhibition in E. coli | GFP signal change (wild-type ribosome), % (no concentration beside the values) | hit rate 1.6% among 350,000 | E. coli WT GFP vs humanized-ribosome RFP mutants, fluorescence, 24 h; stronger effect = lower value; DMSO median 0, no signal -100 | AID 720706;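 active = significant combined selectivity score with lowered wild-type GFP, culture density cut under 30%, mutant RFP and density less affected; inactive = any of these conditions unmet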
KLK7 act conf: proKLK7 activation, confirmation. purified proKLK7, EDANS-DABCYL substrate fluorescence; scaled: vehicle 0, mature enzyme 100. shares compounds with proKLK7 act. activation, % at 7 µM. hit rate 68% among 3,200;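 active = activation, as change over the incubation, above the mean of all tested compounds plus 3 SD, cut at about 13% in these data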
EDANS-DABCYL int: fluorescence interference counter-screen for KLK7 activators; EDANS-DABCYL substrate fluorescence interference, no enzyme, 4 h; solvent 0%, active enzyme control 100%; shares compounds with proKLK7 act; activation, % at 7 µM; hit rate 80% among 3,200;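 active = activation above the all-compound mean plus 3 SD, ignoring values outside control-based bounds, cut at about 4.8% in these data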;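 note: value is the 4 h activation minus the activation read at time zero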
K7 EDANS ctr: counter-screen for kallikrein-7 activators: EDANS-DABCYL interference, dose response. EC50, µM. hit rate 20% among 250. EDANS-DABCYL peptide fluorescence interference, no enzyme. AID 720493. shares compounds with proKLK7 act;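 active = compounds that raise the fluorescence signal in this interference counterscreen, with EC50 at or below 10 µM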;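 note: intact quenched peptide substrate alone read at 355 nm excitation and 520 nm emission; signal is fluorescence gain from T0 to T4 after four hours at room temperature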
Each line names hits and unclear results; the compound was inactive in the other large screens (follow-up assays come after a bar, where shown).

CC[C@]12c3[nH]c4cc(-c5ccco5)ccc4c3CCN1C(=O)[C@@H](CC(=O)NCc1ccc(OC)c(OC)c1)C[C@@H]2C(=O)N1CCN(C(=O)c2ccco2)CC1	proKLK7 act 122.3 | KLK7 act conf 62.9 | EDANS-DABCYL int 74.2
O=C(O)CCc1nn2c3ccccc3n(CCN3CCCCC3)c2nc1=O	proKLK7 act 46.2 (no result: FGF22 binding, rRNA inh HTS) | KLK7 act conf inactive | EDANS-DABCYL int 11.0
Cn1c(=O)c2cc(NC(=O)Nc3cccnc3)ccc2n1Cc1ccc(Cl)cc1	none
CC(=O)N(C)C[C@@H]1Oc2ccc(NC(=O)NC(C)C)cc2CC(=O)N(C)C[C@H]1C	none (no result: ADAM17 inh, ADAM10 inh, proKLK7 act, FGF22 binding)
C[C@@H]1CN([C@H](C)CO)C(=O)c2cc(C#CC(C)(C)O)cnc2O[C@H]1CN(C)Cc1ccccn1	none (no result: ADAM17 inh, ADAM10 inh, proKLK7 act)
Cc1cc(Nc2cccc(Cl)c2)nc(-c2ccccc2O)n1	proKLK7 act 264.7 | KLK7 act conf 77.0 | EDANS-DABCYL int 105.0
COC(=O)c1ccc(C(C(=O)NCc2ccccc2)N(Cc2cccs2)C(=O)c2cnccn2)cc1 (stereo unspecified)	none (no result: FGF22 binding, rRNA inh HTS)
Cc1ccccc1-c1nc2ccccc2[nH]1	none (no result: FGF22 binding, rRNA inh HTS)
CCC(=O)Nc1c(OC(=O)CC)ccc2c(C)cc(=O)oc12	proKLK7 act 273.1 | KLK7 act conf 256.2 | EDANS-DABCYL int 253.6
C[C@H]1CCCCO[C@H](CN(C)C(=O)c2ccccc2)[C@@H](C)CN([C@@H](C)CO)C(=O)c2cc(NC(=O)Nc3ccc4c(c3)OCO4)ccc2O1	none (no result: ADAM17 inh, ADAM10 inh, proKLK7 act, FGF22 binding)
CCN1CCN(c2cc3c(nn2)Oc2ccccc2N3C)CC1	proKLK7 act 61 (no result: FGF22 binding, rRNA inh HTS) | KLK7 act conf 70 | EDANS-DABCYL int 67
CC(=O)Nc1ccc(NC(=O)/C=C/c2ccc3c(c2)OCO3)cc1	proKLK7 act 19 | KLK7 act conf inactive | EDANS-DABCYL int 22
O=C(NCc1ccccc1)c1cc2ccc(O)cc2oc1=O	proKLK7 act 58.0 | KLK7 act conf 68.8 | EDANS-DABCYL int 71.2
CC1CC(C)CN(C(=O)c2cc3c(=O)n4ccccc4nc3s2)C1 (stereo unspecified)	proKLK7 act 14 | KLK7 act conf 14 | EDANS-DABCYL int 12 | K7 EDANS ctr inactive
COc1cc2c(cc1OC)CN(CC(=O)NC(=O)NCc1ccco1)CC2	proKLK7 act 48 (no result: FGF22 binding) | KLK7 act conf 14 | EDANS-DABCYL int 14
CC1CN(CC(=O)Nc2nc(-c3ccc(Cl)cc3)cs2)CC(C)O1 (stereo unspecified)	proKLK7 act 49.6 | KLK7 act conf inactive | EDANS-DABCYL int inactive
CCCOC(=O)Oc1ccc2c(=O)c(Oc3cc(C)cc(C)c3)coc2c1	proKLK7 act 43 | KLK7 act conf 77 | EDANS-DABCYL int 65 | K7 EDANS ctr 5
CSc1ccc(/C=C/C(=O)OCC(=O)NC2CCS(=O)(=O)C2)cc1 (stereo unspecified)	proKLK7 act 23 | KLK7 act conf 20 | EDANS-DABCYL int 16 | K7 EDANS ctr inactive
Cc1cc(-c2n[nH]c(=S)n2/N=C/c2cccs2)n[nH]1	none (no result: rRNA inh HTS)
N#C/C(=C\c1ccncc1)c1nc2c(s1)CCCC2	proKLK7 act 38.2 | KLK7 act conf 22.1 | EDANS-DABCYL int 21.6
CC(C)OC(=O)CC(=O)CSc1nc2c(cc1C#N)CCCCC2	proKLK7 act 24 (no result: FGF22 binding, rRNA inh HTS) | KLK7 act conf 80 | EDANS-DABCYL int 81
Cc1ccc(C)n1-c1nccc(-c2ccco2)n1	proKLK7 act 81 | KLK7 act conf 113 | EDANS-DABCYL int 127
COCCNS(=O)(=O)c1ccc2c(c1)C(=NO)c1cc(S(=O)(=O)NCCOC)ccc1-2	proKLK7 act 14 | KLK7 act conf inactive | EDANS-DABCYL int inactive
CNC(=O)C[C@H]1CC[C@H]2[C@@H](COC[C@H](O)CN2C(=O)Nc2cccc(OC)c2)O1	none (no result: ADAM17 inh, ADAM10 inh, proKLK7 act)
C[C@H](O)[C@@H]1CN2CCc3c([nH]c4ccccc34)[C@@H]2C[C@@H]1N(C)C(=S)NCCc1ccccc1	proKLK7 act 39 | KLK7 act conf inactive | EDANS-DABCYL int inactive
CCCNC(=O)N1CC2(CN(S(=O)(=O)CC)C2)c2c(n(C)c3cc(OC)ccc23)[C@@H]1CO	none (no result: ADAM17 inh, ADAM10 inh, proKLK7 act)
CCNC(=O)C[C@@H]1CC[C@@H]2[C@@H](COc3ccc(NC(=O)Nc4cccc(C)c4)cc3C(=O)N2C)O1	none (no result: ADAM17 inh, ADAM10 inh, proKLK7 act)
O=C(NCC[C@@H]1CC[C@@H](NC(=O)c2ccc3c(c2)OCO3)[C@H](CO)O1)Nc1ccc(Cl)cc1	none (no result: ADAM17 inh, ADAM10 inh, proKLK7 act)
O=C(NCc1ccco1)c1csc(Nc2ccccc2Cl)n1	none (no result: FGF22 binding, rRNA inh HTS)
CC[C@]12c3[nH]c4cc(-c5ccco5)ccc4c3CCN1C(=O)[C@@H](CC(=O)NCCCN(C)C)C[C@@H]2C(=O)N1CCN(C(=O)C2CC2)CC1	proKLK7 act 63.7 | KLK7 act conf 51.9 | EDANS-DABCYL int 66.2
CCCc1cc(=O)oc2c3c(cc(OCC(=O)N[C@@H](C)C(=O)O)c12)OC(C)(C)CC3	proKLK7 act 49.2 | KLK7 act conf 70.0 | EDANS-DABCYL int 78.5
Cc1cccc(-n2c(O)c(C=Nc3ccccc3)c3ccccc3c2=O)n1	proKLK7 act 16.9 | KLK7 act conf 15.1 | EDANS-DABCYL int 16.3
CCCOc1ccc(/C=C2\SC(N)=NC2=O)cc1OC	proKLK7 act 18 | KLK7 act conf inactive | EDANS-DABCYL int inactive
C[C@H](O)C#Cc1cnc2c(c1)C(=O)N([C@H](C)CO)C[C@H](C)[C@@H](CN(C)CC1CCCCC1)O2	none (no result: ADAM17 inh, ADAM10 inh, proKLK7 act)
O=C1CCCN1c1ccc(S(=O)(=O)N2CCCCC2)cc1	none
C[C@@H]1CCCCO[C@@H](CN(C)C(=O)C2CCCCC2)[C@H](C)CN([C@@H](C)CO)C(=O)c2cc(NS(=O)(=O)c3ccc(Cl)cc3)ccc2O1	none (no result: ADAM17 inh, ADAM10 inh, proKLK7 act)
Cc1ccc2oc(C(=O)N(C)Cc3ccon3)c(C)c2c1	none
CC(/C=N/NC(=O)c1ccncc1)=C\c1ccccc1	none
CN1C(=O)c2cccc3c(S(=O)(=O)Nc4ccccc4F)ccc1c23	none
COc1ccc(/C=C/C(=O)OCC(=O)c2ccc3c(c2)NC(=O)CO3)c(OC)c1	none
CCOC(=O)c1c2ccc(OCC(=O)NN)cc2n2ccccc12	proKLK7 act 49, FGF22 binding 43, rRNA inh HTS -24 | KLK7 act conf inactive | EDANS-DABCYL int inactive
O=C(Nc1ccc(F)cc1)N1C[C@H]2[C@@H](c3ccccc31)[C@@H](CO)N2C(=O)c1ccccn1	none (no result: ADAM17 inh, ADAM10 inh, proKLK7 act, FGF22 binding)
CO[C@H]1CN(C)C(=O)c2cc(NC(=O)Nc3ccccc3)ccc2OC[C@H](C)N(C(=O)CN(C)C)C[C@H]1C	none (no result: ADAM17 inh, ADAM10 inh, proKLK7 act)
Cc1nc(-c2coc3c(CN(C)C)c(O)ccc3c2=O)cs1	proKLK7 act 19 (no result: FGF22 binding, rRNA inh HTS) | KLK7 act conf 42 | EDANS-DABCYL int 42
O=C(NN1CCOCC1)c1cc(-c2cccs2)nc2ccccc12	proKLK7 act 37 (no result: FGF22 binding, rRNA inh HTS) | KLK7 act conf 33 | EDANS-DABCYL int 36
CC(C)C[C@H](NC(=O)c1[nH]cnc1C(=O)Nc1ccc(CNC(=O)OC(C)(C)C)cc1)C(=O)OCc1ccccc1	none
Cc1nc2sc(C#N)c(N)c2c2c1CCCC2	proKLK7 act 15.1 (no result: FGF22 binding, rRNA inh HTS) | KLK7 act conf 15.0 | EDANS-DABCYL int 21.6
COC(=O)c1ccccc1SCC(=O)Nc1ccc(N2CCOCC2)cc1	none
